# Rows were chosen to be rich in hits. Some 3.9% of all compounds tested hit in one or more screens of this group.
# Peg3 prom inh-1: reduces Peg3 promoter-driven luciferase expression in HeLa; 1.7% of 360,000 active; inhibition, % at 20 µM; AID 588405; HeLa PEG-Prom luciferase reporter, luminescence, overnight;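 active means inhibition of at least 50% at 20 µM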
# CF NFkB block: blocks PAF-induced NF-kB reporter in cystic fibrosis cells; AID 588850; 0.86% of 360,000 active; KKLEB NF-kB-GFP reporter, GFP fluorescence overnight; inhibition, % at 5 µM;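 active means at least 50% inhibition at 5 µM, scaled per plate between neutral and stimulator controls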;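 further: PAF is a Pseudomonas aeruginosa culture filtrate used as stimulus; plate controls were PAF-stimulated DMSO wells for no effect and unstimulated DMSO wells for full effect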
# TWEAK Fn14 block: TWEAK-Fn14 signaling inhibition | inhibition, % at 10 µM | TWEAK-stimulated Fn14 reporter cells, luciferase luminescence, 8 h | 2% of 360,000 active | AID 1159606; in the data active means inhibition above about 50%
# KKLEB cytotox: reduces viability of KKLEB cystic fibrosis airway cells | KKLEB CF airway cells viability, ATPlite luminescence, overnight; stronger effect = lower value; cells stimulated with P. aeruginosa culture filtrate | AID 602141 | activity change (cytotoxicity), % at 5 µM | 0.36% of 360,000 active;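 active means corrected activity change at or below -50% at 5 µM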
# HIF-2a block: inhibitors of HIF-2a; 786-0 RCC cells HIF-2a reporter, luciferase luminescence, overnight; inhibition, % at 18.8 µM; 0.72% of 360,000 active; AID 624352;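 active means inhibition of the luminescence signal of 40% or more relative to plate controls, in a single-dose primary screen at 18.75 µM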
# TROY signal inh: TROY signaling inhibition; inhibition, % at 10 µM; Q293 LMP1-TROYcd NF-kB luciferase reporter, 4 h; AID 1347056; 0.98% of 360,000 active;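 active means compounds whose plate-normalised and pattern-corrected inhibition of the luciferase reporter signal at the single screening dose is 50% or more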
# Peg3 prom inh-2: Peg3 promoter inhibition confirmation; shares compounds with Peg3 prom inh-1; HeLa PEG-Prom luciferase reporter, luminescence, overnight; inhibition, % at 20 µM; 84% of 1,300 active;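 active means at 20 µM dose, 40% or more inhibition averaged across four replicates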
# * marks the source's active call; other numbers are inactive results; . = no result given.
SMILES,Peg3 prom inh-1,CF NFkB block,TWEAK Fn14 block,KKLEB cytotox,HIF-2a block,TROY signal inh,Peg3 prom inh-2
Cc1ccc2[nH]c3c(c2c1)CCCC3NC(=O)CCl (stereo unspecified),82*,62*,71*,-65*,12,7,89*
Cc1cc(C(=O)CN2C(=O)c3ccccc3S2(=O)=O)c(C)n1-c1ccccc1,93*,8,94*,-9,86*,0,93*
O=C(c1cc(-c2cccs2)nn1-c1ccccc1)N1CCN(S(=O)(=O)c2ccccc2)CC1,57*,21,28,-20,6,10,57*
CC(=O)c1ccc(NC(=S)Nc2cccc(S(=O)(=O)Nc3c(C)n(C)n(-c4ccccc4)c3=O)c2)cc1,-30,-1,8,-4,-1,-9,.
COc1cccc(/C=N/NC(=O)c2ccc(-c3ccccc3)cc2)c1O,55*,2,-25,2,12,5,69*
CCCNCc1cc(Cl)c(OCC)c(Cl)c1,-4,7,6,-5,10,-29,.
CC(C)CC1C(=O)N(Cc2cn(Cc3ccco3)nn2)CCS(=O)(=O)N1Cc1ccc(-c2ccc(F)cc2)cc1 (stereo unspecified),64*,48,31,-21,-28,23,62*
CCc1nc2ccc(C(=O)Nc3ccc(OC)c(OC)c3)cn2c1N(C)Cc1ccc(N(C)C)cc1,-10,10,-23,2,-17,4,.
CCN(CC)CCNC(=O)c1ccc(NC(=O)c2cccc(S(=O)(=O)N(C)C3CCCCC3)c2)cc1,83*,11,0,-19,24,8,89*
Cc1nc2ccc([N+](=O)[O-])cc2nc1C,9,-13,17,4,10,1,.
Cc1cc(/C=N/n2cnnc2)c(C)n1-c1ccc(Cl)cc1,6,21,3,-8,4,-25,.
COc1ccc(Cl)cc1NC(=S)NNC(=O)c1cccs1,-4,-14,9,11,-60,-51,.
COc1ccc(N=CC2=C(O)c3ccccc3C2=O)c(OC)c1,74*,-15,102*,-77*,55*,83*,21
O=c1[nH]c(=O)n(C2OC(CO)C(O)C2O)cc1F (stereo unspecified),75*,11,-49,-11,5,-12,75*
COC(=O)c1ccc2nc(C(C)(C)C)c(Cc3ccc(OC)cc3C)n2c1,-13,-11,-14,3,3,2,.
CCN(CC)c1ccc(S(=O)(=O)N2CCOCC2)cc1NC(=O)CSc1ccccc1,19,-14,12,-1,7,-3,.
COc1ccc(N=CC2=C(O)c3ccccc3C2=O)cc1,75*,-10,98*,-51*,7,74*,-3
COC(=O)[C@@]1(Cc2ccc(F)cc2)[C@H]2c3cc(C(=O)N4CCCC4)n(CCSCCO)c3C[C@H]2CN1C(=O)c1ccccc1,.,.,-1,.,11,-5,.
O=C(NC1CC1)C1CC(=O)N(C2CCCCC2)C1 (stereo unspecified),-5,-4,8,2,9,-4,.
O=C(/C=C/c1ccccc1Cl)N1CCCN(C(=O)/C=C/c2ccccc2Cl)CC1,-78,10,-51,-4,-47,-64,.
COc1ccccc1OCc1nnc(SCCN2CCOCC2)o1,-3,-22,10,-13,14,-2,.
CCOC(=O)CC(=O)Nc1ncnc2c1C(c1ccccc1)c1c(ccc3ccccc13)O2 (stereo unspecified),14,-44,-11,-10,28,37,.
COc1cc2c(cc1OC)CN(c1nc(-c3cccnc3)nc3ccccc13)CC2,65*,6,-13,8,-23,6,71*
OCCCn1c(C2CCCN2c2nc(-c3ccc(F)cc3)cs2)nc2cc(Cl)c(N3CCCCC3)cc21 (stereo unspecified),56*,11,17,0,13,13,21
Cc1csc(NC(=O)c2ccc(N3CCCC3=O)cc2)n1,64*,20,90*,1,33,70*,46*
SMILES,Peg3 prom inh-1,CF NFkB block,TWEAK Fn14 block,KKLEB cytotox,HIF-2a block,TROY signal inh,Peg3 prom inh-2
CCCc1cc(C(=O)O)c2ccccc2n1,8,-12,8,8,-6,20,.
CCOc1ccc(S(=O)(=O)N(C)c2ccc(OCC(=O)NC3=NCCS3)cc2)cc1,3,-20,9,2,5,-19,.
Cc1ccc(-c2nn3c(-c4ccco4)nnc3c3ccccc23)cc1S(=O)(=O)NCC1CCCO1 (stereo unspecified),56*,-113,19,-6,5,0,32
Cc1ccc(Cn2c(=N)n(CC(=O)c3ccccc3)c3ccccc32)cc1,92*,12,0,-15,10,-11,86*
O=C(COC(=O)c1ccccc1[N+](=O)[O-])c1ccc(C2CCCCC2)cc1,-34,4,81*,-7,17,78*,.
Cc1cc(C)n(-c2ccc([N+](=O)[O-])cc2)n1,107*,14,20,13,-2,-2,.
c1ccc(C[C@H]2CNCCN2CCCCC2CCCCC2)cc1,105*,-2,0,6,8,-1,98*
CCOC(=O)c1sc2nc(CSc3ccccc3)nc(N3CCCN(C)CC3)c2c1C,65*,12,-6,-13,9,-29,94*
CCOC(=O)c1[nH]c2ccccc2c1NC(=S)Nc1ccccc1C,-43,-16,1,-9,-85,0,.
CSc1nc2ccc(S(=O)(=O)N(C)C)cc2s1,-18,-22,14,7,-5,-14,.
CN(C(=O)CSc1ncn[nH]1)C1(C#N)CCCCC1,6,12,11,-4,8,-14,.
CCn1cc(C(=O)NCc2ccco2)c(=O)c2cc(S(=O)(=O)N3CC(C)CC(C)C3)ccc21 (stereo unspecified),58*,-1,10,6,30,2,61*
Cc1cc(C)c(NC(=O)CSc2nc3ccc(NC(=O)CSc4nnnn4-c4ccccc4)cc3s2)c(C)c1,84*,71*,-30,-67*,10,-2,13
Cc1ccc(S(=O)(=O)NC[C@H]2O[C@@H](n3cnc4c(N)ncnc43)[C@H](O)[C@@H]2O)cc1,-16,-25,-1,-9,-8,8,.
CC1(Cc2ccc(Cl)c(Cl)c2)C(=O)Nc2ccc(S(=O)(=O)NC3CCCCC3)cc21 (stereo unspecified),69*,30,47,-8,0,31,68*
COc1ccccc1NC(=O)c1cc(-c2cc(OC)c(OC)c(OC)c2)nc2ccccc12,54*,29,19,-12,-3,14,74*

# Bioassay records deposited in PubChem by Sanford-Burnham Center for Chemical Genomics.
